From PubChem BioAssay AID687014 (The Scripps Research Institute Molecular Screening Center, 2013)
Out of some 370,000 compounds screened, about 6,800 (1.8%) were called active. The full list was thinned out, with actives kept by preference. Unmarked numbers belong to inactive results.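 The calls were made as follows: active = activation above a cutoff set at the mean of all screened compounds plus 3 SD (cut at about 10% in these data); inactive = the rest.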

The molecules below were run on Nuclear hormone receptor DAF-12 (Heterodera glycines), GAL4 fusion (assay: H. glycines DAF-12 receptor agonists, primary screen, cell-based, luminescence, HEK293, GAL4 fusion, UAS-luciferase (AID 687014;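 also: 0% = DMSO wells and 100% = sodium butyrate wells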)). Conditions: HEK293 GAL4-hgDAF12 UAS-luciferase reporter, agonist luminescence; at 6.8 µM; active compounds read high; normalized to butyrate control.

Structure (SMILES)	activation
Cc1c[nH]c2cccc(-c3ccc(Cl)cc3)c12	5.56%
COC(=O)c1cc2c(c3c4ccccc4n(S(=O)(=O)c4cccc(C)c4)c13)C(=O)N(Cc1ccccc1)C2	0.97%
CCCCCCCCN1C(=O)[C@@H](CC(=O)NCCCC)C[C@@]2(C(=O)OC)C1=C[C@H](C(C)(C)C)O[C@@H]2C	0.13%
C/C(=N/NC(=O)c1ccc(Br)o1)c1ccc(C)o1	11.9% (active)
CC(CCN1CCC(C(O)(c2ccccc2)c2ccccc2)CC1)Oc1ccc(C(F)(F)F)cc1 (stereo unspecified)	0.45%
O=C(Cn1cnc([N+](=O)[O-])n1)NCCc1ccccc1	2.5%
COc1ccc(N=C(C)c2sc3ccccc3c2O)cc1	13.8% (active)
O=C1CN(C(=O)c2ccccc2F)C(c2ccc(F)cc2)c2cc(F)ccc2N1 (stereo unspecified)	-3.72%
COc1cccc(NC(=O)CSc2nccn(-c3ccc4c(c3)OCCO4)c2=O)c1	0.16%
Clc1cccc2c1C1CC2CCN1Cc1ccccc1 (stereo unspecified)	0.38%
COC(=O)c1ccc(CSc2nnc(NC(C)C)s2)cc1	-0.67%
c1ccc2[nH]c(-c3nc4ccccc4[nH]3)nc2c1	11.8% (active)
COC(=O)C(C(=O)OC)c1ccccc1NS(=O)(=O)c1cccc2ccccc12	-2.1%
COC[C@@H]1CCCN1c1ccc2c(c1)O[C@H](C)CCN(C1CC1)S2(=O)=O	1.95%
C/C(=N\Nc1nc2ccccc2[nH]1)c1cccs1	12.3% (active)
CC(=O)Nc1ccc(S(=O)(=O)NCC(=O)OCC(=O)c2ccc[nH]2)cc1	-0.16%

Structure (SMILES)	activation
Cc1sc2nc(SCC(=O)c3ccc(O)c(O)c3)n(Cc3ccco3)c(=O)c2c1C	-0.58%
COc1cccc(N(C)C(=O)[C@@H](C)[C@@H](O)c2ccc3ccccc3c2)c1	-0.12%
N#Cc1ccc(OCCCN2CCC(C(O)(c3ccccc3)c3ccccc3)CC2)c(F)c1	0.54%
C[C@H](C(=O)N(C)c1ccccc1)[C@@H](O)c1ccc2ccccc2c1	-1.62%
Cc1cnc(NC(=O)Cn2cnc3c2c(=O)n(C)c(=O)n3C)s1	-0.21%
COc1cc(/C=C/C(=O)O)cc(S(=O)(=O)Nc2ccccc2SC)c1OC	1.71%
C[C@@H]1ON(C)[C@H]2C[C@H]3c4cc(N5CCOCC5)ccc4CCN3C[C@@H]12	-4.54%
Cn1c(N)c(C(=O)COC(=O)c2ccccc2NCc2ccco2)c(=O)n(C)c1=O	-0.34%
Cc1cc(C)cc(NC(=O)NC2CCCCCCC2)c1	5.46%
COc1ccc(C=C(C#N)C#N)c(CSc2ccccn2)c1	-4.02%
COC(=O)CSc1nnc(-c2cccnc2)o1	1.06%
COc1ccc(C2=Nc3cc(C)ccc3OC2)cc1	15.9% (active)
CN(CCNC(=O)c1cc2c(-c3ccccc3F)nn(C)c2s1)C1CCCCC1	4.97%
CC(C)N1CCCCC(NC(=O)c2ccc3ccccc3c2)C1=O (stereo unspecified)	-0.24%
O=C1Nc2ccccc2OC1CC(=O)N1CCCCCCC1 (stereo unspecified)	3.97%
